Compounds with a hit are over-represented: about 4.1% of the library has one in this group of screens.
FMDV inh – blocks foot and mouth disease virus | actives 1.2% (n = 410,000) | FMDV antiviral cell-based qHTS | AID 1159524 | Potency, µM (top dose mostly 57.9 µM), for inactives: top-dose activity change, negative = inhibition, actives largely listed as inhibitors; calls by dose curve; tested in HEK293T cells; also: read-out not given here; nearly all actives have a fitted effect of over 45% in size
AmpC no deterg – inhibitors of E. coli AmpC beta-lactamase without detergent. Potency, µM (doses to about 57.1 µM), without a hit: at the highest dose activity change, negative = inhibition, hits mostly inhibitors. AmpC nitrocefin hydrolysis, absorbance 480 nm, 0.0001% Triton. actives 0.52% (n = 330,000). P00811;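 also: plate controls were no compound for no effect and no enzyme for full effect; nearly all actives have a fitted effect of over 20% in size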
Target sequence (P00811 whole entry, looked up): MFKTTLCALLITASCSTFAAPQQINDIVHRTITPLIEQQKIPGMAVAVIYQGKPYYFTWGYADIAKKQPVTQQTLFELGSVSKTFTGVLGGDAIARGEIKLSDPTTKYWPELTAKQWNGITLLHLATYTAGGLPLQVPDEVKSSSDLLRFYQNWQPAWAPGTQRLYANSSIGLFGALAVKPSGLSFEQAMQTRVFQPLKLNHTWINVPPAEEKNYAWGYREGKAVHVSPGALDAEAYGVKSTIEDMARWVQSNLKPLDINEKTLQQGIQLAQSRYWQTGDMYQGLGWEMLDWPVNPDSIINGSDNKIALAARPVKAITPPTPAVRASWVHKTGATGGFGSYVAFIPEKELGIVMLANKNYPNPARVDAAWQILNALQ
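AmpC (5.3 nM in the dispensed reagent) in 20 mM phosphate pH 7.0 with 0.01% (detergent screen) or 0.0001% Triton X-100 was preincubated with compounds for 15 min at room temperature. Nitrocefin was then added from an 800 uM solution, and hydrolysis was followed at 480 nm.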
AMA1 RON2 block – disrupts binding of P. falciparum AMA1 to RON2 | AlphaScreen AMA1-biotinylated RON2 peptide binding | Potency, µM (titrated, usually from 58.2 µM), for inactives: at the top dose activity change, negative = inhibition, most hits filed as inhibitors | actives 0.2% (n = 360,000) | AID 720542;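 also: 0% = vehicle wells and -100% = peptide control; nearly all actives have a fitted effect of over 45% in size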
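AMA1 (3D7) with his tag at 25 nM final met compounds first, then biotinylated RON2 peptide at 25 nM; detection used donor plus acceptor beads, 10 µg/mL apiece, read by AlphaScreen after 30 min at room temperature.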
AmpC inh detg – blocks E. coli AmpC beta-lactamase in detergent assay; AmpC hydrolysis of nitrocefin, absorbance 480 nm, 0.01% Triton; Potency, µM (doses to about 114 µM), without a hit: top-dose activity change, negative = inhibition, actives largely listed as inhibitors; actives 0.041% (n = 370,000);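 also: 0% = no-compound wells and -100% = no-enzyme wells; nearly all actives have a fitted effect of over 25% in size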
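AmpC (5.3 nM in the dispensed reagent) in 20 mM phosphate pH 7.0 with 0.01% (detergent screen) or 0.0001% Triton X-100 was preincubated with compounds for 15 min at room temperature. Nitrocefin was then added from an 800 uM solution, and hydrolysis was followed at 480 nm.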
Sm TGR inh – blocks Schistosoma mansoni thioredoxin glutathione reductase. Q962Y6. purified TGR, DTNB reduction, TNB absorbance 405 nm. Potency, µM (doses to about 114 µM), without a hit: top-dose activity change, negative = inhibition, usual class: inhibitors. actives 3% (n = 360,000); also: nearly all actives have a fitted effect of over 60% in size
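Kinetic colorimetric format: TGR-catalysed, NADPH-driven DTNB reduction monitored via TNB absorbance. Enzyme dispensed at 20 nM; compound exposure 15 min at room temperature before reaction start.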
Numbers without * were called inactive; ? = inconclusive; . = not tested or not shown; [ ] = dose if it differs, or a comment. Unless noted, calls follow the shape of the dose curve; as a rule, active = well fitted curve in the direction sought with a large enough effect; inconclusive = small, poorly fitted or top-dose-only effect, or another doubt; inactive = no such curve, though single readings can be large; an effect the other way counts as inactive or inconclusive. Unless noted, % is scaled to controls: 0 for no effect and ±100 for the full control effect; potency is read from the fitted curve at half-maximal effect.

SMILES	FMDV inh	AmpC no deterg	AMA1 RON2 block	AmpC inh detg	Sm TGR inh
CC1CCN(S(=O)(=O)c2ccc(NC(=O)CSc3nnnn3C)cc2)CC1	21%	0.16µM*	-2%	-5%	6%
Cc1ccc(NC(=O)CCc2ccc(C)o2)cc1	22%	-26%	35%	1%	7%
COc1cccc(-c2nc(NC(C)C)c3ccccc3n2)c1O	?	-11%	-21%	-7%	15%
COc1ccc(CCNCCN2CCOCC2)cc1	4%	-17%	14µM*	-3%	20%
O=C(NCCN1CCOCC1)NC1(C(F)(F)F)Oc2ccc(Cl)cc2O1 (centres undefined)	0%	-19%	3%[2.32 µM]	-14%	9%
O=C(NCCc1csc(-c2cccnc2)n1)c1ccccc1	-11%	1.4µM*	-3%	?	5%
Cc1cc2[nH]c(=O)c(=O)[nH]c2cc1S(=O)(=O)N1CCN(c2cccc(Cl)c2)CC1	-8%	-53%	-1%	-14%	0%
O=C(O)c1cc(N2N=C(C(F)(F)F)/C(=C/C=C/c3ccco3)C2=O)ccc1Cl	28µM*	-3%	?	4%	10µM*
C=CCOc1ccccc1CNc1cccc(F)c1	-9%	-29%	-7%	-3%	-13%
CCOC(=O)C1=CC[C@@H](c2ccccc2C(F)(F)F)N(S(=O)(=O)c2ccc(C)cc2)[C@H]1c1ccc(C#N)cc1	-17%	.	6%	.	.
CN(C)C=NC(=O)c1cc2c(n(-c3ccccc3)c1=O)CC(C)(C)CC2=O	-13%	.	.	1%	-4%
CCOC(=O)c1ccccc1NC(=O)CSc1nc2ncccc2o1	-6%	.	.	1%	0%
N/C(=N\OC(=O)c1ccc([N+](=O)[O-])cc1Cl)c1ccccn1	16µM*	-7%	66%	-14%	?
O=c1c(-c2cccc(F)c2)nc2cncnc2n1C1CC1	-2%	.	.	.	.
CN(CCC1CCOCC1)C(=O)CC1C(=O)NCCN1Cc1ccccc1F (centres undefined)	-18%	60%	33%	-6%	45µM*
CCCCCc1cc(=O)oc2c(C(CCN3CCN(c4ccccc4)CC3)c3ccc(N(C)C)cc3)c(OC)cc(OC)c12 (centres undefined)	-12%	79%	11µM*	-4%	7%
O=C(O[C@@H]1Cc2c(O)cc(O)cc2O[C@@H]1c1cc(O)c(O)c(O)c1)c1cc(O)c(O)c(O)c1	.	-33%	.	0%	11µM*
CCOc1ccccc1NC(=O)Cn1c(=O)n(C(C)C)c(=O)c2oc3ccccc3c21	-9%	.	.	12%	28%
C[C@H](N=C(NC#N)Nc1ccncc1)C(C)(C)C	-12%	.	.	.	.
COc1ccccc1CNC(=O)C1CCCN(C(=O)c2cnn(-c3ccc(F)cc3)c2-n2cccc2)C1 (centres undefined)	-21%	.	.	5%	3%
COc1ccc(C(C)=O)cc1CSc1nnnn1-c1ccc(O)cc1	-19%	-36%	-4%	1%	7.1µM*
Cc1c(-c2ccccc2)nc(-c2ccccc2)[nH]c1=O	4%	2%	-13%	?	-1%
Cc1ccc(C(C(=O)NC2CCCC2)N(Cc2cccnc2)C(=O)c2snc(C(N)=O)c2N)o1 (centres undefined)	-7%	2%	-9%	3%	45µM*
CCc1nnc(NC(=O)/C=C/c2ccco2)s1	44%	-10%	-7%	-11%	40µM*
O=C(c1cnn2c(C(F)(F)F)cc(-c3ccccc3)nc12)N1CCCCC1c1cccnc1 (centres undefined)	-29%	18%	0%	-6%	.
SMILES	FMDV inh	AmpC no deterg	AMA1 RON2 block	AmpC inh detg	Sm TGR inh
O=C(CCN1C(=O)c2ccccc2Sc2ncccc21)Nc1ccc(F)cc1F	1%	.	.	?	-11%
CCc1ccc(C(=O)Nc2nc3ccccc3[nH]2)cc1	5.6µM*	-26%	93%	?	-19%
OCCC1CN(Cc2nc3c(s2)CCCC3)CCN1Cc1ccccc1 (centres undefined)	-12%	86%	11%	2%	35µM*
O=C1CC(c2ccco2)c2ccc3ccccc3c2N1 (centres undefined)	-15%	-31%	-5%	?	45µM*
CCOc1ccc2oc(C(=O)N(C)CCc3ccc(OC)c(OC)c3)c(C)c2c1	-12%	52%	7%	?	-19%
Cc1ccc(N(C(=O)c2snc(C(N)=O)c2N)C(C(=O)NC2CCCC2)c2ccco2)cc1 (centres undefined)	-15%	29%	14%	1%	40µM*
CC(C)OC(=O)c1cc(C(=O)c2cc(F)ccc2O)coc1=N	17%	-25%	5%	1%	-2%
CCCOC1(NC(=O)c2ccccc2)C(C)=CC(=O)C=C1C	-9%	-5%	7%	?	22µM*
O=C(Nc1ccc(Cl)cc1)[C@@H]1[C@@H]2C(=O)N(c3ccc(Cl)cc3)C(=O)[C@@H]2[C@H]2C=CC=NN21	-25%	-18%	29%	1%	50µM*
Cc1cccc(-c2nc3nc(C)cc(NCc4ccccc4Cl)n3n2)c1	-3%	.	.	-7%	?
Cc1ccc(N(C)S(=O)(=O)c2ccc3[nH]c(=O)ccc3c2)cc1	4%	.	.	18%	12%
CC(=O)Nc1ccc(S(=O)(=O)N(C)CC(=O)OCC(=O)N2CCCCCC2)cc1	-12%	-3%	-6%	?	6%
O=S(=O)(N/N=C/c1ccc(N2CCOCC2)cc1)c1ccc(Br)cc1	25%	11µM*	-1%	?	1%
Cc1oc(-c2cccc(Cl)c2)nc1CN1CCC(C(=O)NC(C)c2ccccc2)CC1 (centres undefined)	35µM*	.	.	2%	1%
COc1ccc(/C=C2\SC(=O)N(CCNC(=O)Cc3coc4cc(C)ccc34)C2=O)cc1OC	40µM*	137%	-6%	-1%	-16%
O=C1NC(=O)C(=CC=Cc2ccccc2)S1	52%	.	-8%	.	.
O=C(CSc1nc(-c2cccs2)cc(C(F)(F)F)n1)Nc1ccccc1Cl	-26%	.	.	9%	3%
COc1ccc2c(CC#N)c[nH]c2c1	8%	-16%	-4%	3%	50µM*
CC(C)c1ccc(S(=O)(=O)/N=C2/C=C(Sc3ncn[nH]3)C(=O)c3ccccc32)cc1	22µM*	-49%	-4%[11.6 µM]	2%	0.28µM*
CC(C)(CNC(=O)c1cnn(-c2nccc(-c3cccs3)n2)c1C1CC1)N1CCOCC1	0%	.	.	.	.
CCOC(=O)C1=C(C)N=c2s/c(=C3/C(=O)Nc4ccccc43)c(=O)n2C1c1ccc(C)cc1 (centres undefined)	-18%	-5%	30%	1%	20µM*
O=C(COc1ccccc1)N(Cc1cccnc1)c1nc2ccc(F)cc2s1	20%	.	.	4%	2%
O=[N+]([O-])c1ccc(/C=N/Nc2nc(N3CCOCC3)nc(N3CCOCC3)n2)cc1	.	-10%	.	-5%	.
S=C(Nc1ccccc1)Nc1nccs1	34%	-35%	66%	6%	11µM*

High-throughput results deposited in PubChem BioAssay by National Center for Advancing Translational Sciences (NCATS).
